{"source": "PubChem BioAssay AID2517", "about": "(National Center for Advancing Translational Sciences (NCATS), 2010)", "note": "Values joined by “and” are separate entries in the source; they are usually repeats but may differ in a detail not shown here. Identical values can stand only once. Screen size: about 350,000 compounds; about 1,200 (0.34%) were called active. Inconclusive results (about 3%) are left out. The call rests on the fitted dose curve; in most records, active means well fitted inhibition curve with a large enough effect; inconclusive means small, poorly fitted or top-dose-only effect; inactive means no such curve, though single readings can be large or run the other way. The list comes from a sample in which actives are over-represented; it also holds similar structures and randomly drawn compounds. A structure can be active in one record and inactive in another. Potency means the concentration at half of the fitted maximal effect.", "data": [{"target": "DNA repair nuclease/redox regulator APEX1 (Homo sapiens) (UniProt P27695)", "sequence (P27695 whole entry, looked up)": "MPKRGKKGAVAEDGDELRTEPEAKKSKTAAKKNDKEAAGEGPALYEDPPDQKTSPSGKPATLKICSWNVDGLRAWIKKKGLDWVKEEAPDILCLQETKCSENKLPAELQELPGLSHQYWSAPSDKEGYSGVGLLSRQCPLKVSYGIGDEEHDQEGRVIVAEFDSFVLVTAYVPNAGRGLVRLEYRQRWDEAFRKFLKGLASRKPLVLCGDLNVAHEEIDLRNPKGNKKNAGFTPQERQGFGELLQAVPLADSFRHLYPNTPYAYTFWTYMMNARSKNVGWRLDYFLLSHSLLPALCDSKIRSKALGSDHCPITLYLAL", "assay": "qHTS Assay for Inhibitors of the Human Apurinic/apyrimidinic Endonuclease 1 (APE1); further: nearly all actives have a fitted effect of over 55% in size;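 on activity change, negative = inhibition: plate controls were vehicle for no effect and reference inhibitor for full effect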", "details": "recombinant APE1, TAMRA/BHQ-2 abasic DNA cleavage fluorescence; activity change, negative = inhibition: at 65.8 µM (top of the series)", "excerpt": "The apurinic/apyrimidinic endonuclease APE1 is the primary mammalian enzyme responsible for the removal of abasic (or AP) sites in DNA and functions centrally in the base excision DNA repair (BER) pathway. […] Thus, targeting APE1 could improve the efficacy of current treatment paradigms by promoting selective sensitization or protection of diseased and normal cells, respectively.\nInhibition of APE1 activity was screened by utilizing double-stranded short substrate containing tetrahydrofuran (THF) abasic site labeled with rhodamine-type fluorophore (TAMRA) at the 5'-end and with non-fluorescent Black Hole Quencher-2 (BHQ-2) at the opposing 3'-end. An increase in the fluorescence intensity due to incision of the abasic site by APE1 was used to measure the enzyme activity.\nNIH Chemical Genomics Center [NCGC]\nNIH Molecular Libraries Probe Centers Network [MLPCN]\nAssay Provider: David M. Wilson, III, National Institute on Aging, NIH\nThree uL of enzyme solution (0.75 nM APE1 final concentration) was dispensed to 1536-well Greiner black solid bottom plates. […] The plates were incubated for 15 min at room temperature, and then 1 uL of substrate solution (50 nM final concentration of TAMRA/BHQ-2) was added to start the reaction. The plates were immediately transferred into ViewLux High-throughput CCD imager (Perkin-Elmer) in order to measure the reaction progress in kinetic mode (three reads every 60 seconds) using 525 nm excitation and 598 nm emission fluorescence protocol. The fluorescence intensity difference between the third and the first time points was used to compute reaction progress. Results were normalized to buffer only columns and NSC13755 positive controls and negative control DMSO treated wells.", "values": [{"smiles": "Cc1ccc(Cc2cnc(N)s2)o1", "Potency": "28.2 µM (active)"}, {"smiles": "CC(=O)OCC1OC(C#CCCCc2ccccc2)C=CC1OC(C)=O", "note": "(stereo unspecified)", "activity change, negative = inhibition": "10.7% [at 12.4 µM] (inactive) and -3.91% [at 12.4 µM] (inactive)"}, {"smiles": "Nc1ccc2nc3c(=O)[nH]c(=S)[nH]c3nc2c1", "Potency": "0.501 µM (active)"}, {"smiles": "O=C(c1ccncc1)N1CCC2(CCN(Cc3cc(C(F)(F)F)cc(C(F)(F)F)c3)CC2)CC1", "activity change, negative = inhibition": "2.27% (inactive)"}, {"smiles": "COC(=O)C1=C(C(=O)OC)[C@@H]2N(C)c3ccccc3[C@@]23C[C@@H](C(=O)OC)N(S(=O)(=O)c2cccs2)C3=N1", "activity change, negative = inhibition": "-14.4% [at 12.4 µM] (inactive)"}, {"smiles": "C=CCCN(Cc1ccccc1)S(=O)(=O)c1ccccc1Br", "Potency": "inactive and 199 nM (active)"}, {"smiles": "Cc1ccccc1NC(=O)CN1C(=O)N/C(=C\\c2cccn2-c2cccc(C(=O)O)c2)C1=O", "Potency": "3.16 µM (active)"}, {"smiles": "C=CC(COCc1ccccc1)N(Cc1ccccc1)S(=O)(=O)c1ccccc1Br", "note": "(stereo unspecified)", "Potency": "inactive"}, {"smiles": "Cc1cc(C)c2nc(-c3ccco3)cc(C(=O)O)c2c1", "Potency": "7.08 µM (active)"}, {"smiles": "O=c1ccc2c(-c3ccccc3S(=O)(=O)O)c3ccc(O)c(O)c3oc-2c1O", "Potency": "0.0947 µM (active)"}, {"smiles": "COC(=O)[C@@]1(Cc2ccccc2)[C@H]2c3cc(C(=O)N4CCCC4)n(Cc4ccc(C)o4)c3C[C@H]2CN1C(=O)c1ccccc1", "activity change, negative = inhibition": "-5.54% (inactive)"}, {"smiles": "COC(=O)[C@@]1(Cc2ccccc2)[C@H]2c3cc(C(=O)N(C)C)n(CCSCCO)c3C[C@H]2CN1C(=O)c1ccccc1", "activity change, negative = inhibition": "-0.311% (inactive)"}, {"smiles": "COc1ccc(-c2oc3cc(OC)ccc3c2C(=O)c2ccc(C#N)cc2)cc1", "activity change, negative = inhibition": "-7.81% (inactive)"}, {"smiles": "CCCCCCCC[C@@H](O)/C=C/C=C/C=C\\[C@@H](O)CCCC(=O)O", "activity change, negative = inhibition": "-7.47% (inactive)"}, {"smiles": "Cc1ccccc1NC(=O)CSC(=O)c1ccccc1", "activity change, negative = inhibition": "8.15% (inactive)"}, {"smiles": "CCCN1[C@H](C(=O)OC)C[C@@]2(O)[C@@H](O)[C@@H](O)[C@@H](O)C[C@@H]12", "activity change, negative = inhibition": "14.8% (inactive)"}, {"smiles": "Nc1ncn(C2OC(CO)C(O)C2O)c(=O)n1", "note": "(stereo unspecified)", "activity change, negative = inhibition": "-0.222% (inactive)"}, {"smiles": "C#CCOCCOCCOCCNc1nc(N2CCN(C(=O)[C@H](CCCCN)n3cc([C@@H](N)C(C)CC)nn3)CC2)nc(N2CCN(C(=O)[C@H](Cc3ccc(O)cc3)n3cc([C@@H](N)C(C)CC)nn3)CC2)n1", "note": "(stereo partly specified)", "activity change, negative = inhibition": "24.6% (inactive)"}, {"smiles": "Cc1nccn1CC(=O)N/N=C/c1ccc(O)c(O)c1", "Potency": "25.1 µM (active)"}, {"smiles": "N#Cc1cccc(-c2ccc3ncnc(NCc4cccs4)c3c2)c1", "activity change, negative = inhibition": "0.81% (inactive)"}, {"smiles": "O=C(c1cccc(F)c1)N1CCC2(CCCN(Cc3ccncc3)C2)CC1", "activity change, negative = inhibition": "-0.987% (inactive)"}, {"smiles": "CCC[C@@H]1C[C@@]1(CCC)C(NS(=O)(=O)c1cccc2cccnc12)c1ccc(Cl)cc1", "note": "(stereo partly specified)", "activity change, negative = inhibition": "14.7% (inactive)"}, {"smiles": "CC(N)(C(=O)O)c1ccc(-c2nn[nH]n2)cc1", "note": "(stereo unspecified)", "activity change, negative = inhibition": "7.06% (inactive)"}, {"smiles": "CN1[C@H]2CC(OC(=O)[C@@H](CO)c3ccccc3)C[C@H]1[C@H]1O[C@H]12", "note": "(stereo partly specified)", "activity change, negative = inhibition": "-4.8% [at 21 µM] (inactive)"}, {"smiles": "O=C1N/C(=C/c2cccn2-c2ccccc2)C(=O)N1c1cccc(Cl)c1", "activity change, negative = inhibition": "6.35% (inactive)"}, {"smiles": "C#CCOCCOCCOCCNc1nc(N2CCN(C(=O)[C@H](Cc3ccc(O)cc3)n3cc(C(N)CC(C)C)nn3)CC2)nc(N2CCN(C(=O)[C@H](CCC(=O)O)n3cc(C(N)[C@H](C)CC)nn3)CC2)n1", "note": "(stereo partly specified)", "activity change, negative = inhibition": "-11.9% (inactive)"}, {"smiles": "Cn1c(SCC(=O)N/N=C/c2ccc(O)c(O)c2)nc2ccccc21", "activity change, negative = inhibition": "-9.26% (inactive)"}, {"smiles": "CC(C)C(N)C(=O)OCCOCn1cnc2c(=O)[nH]c(N)nc21", "note": "(stereo unspecified)", "activity change, negative = inhibition": "3.96% (inactive)"}, {"smiles": "CC(=O)OCC(=O)C1CCC2C3CCC4=CC(=O)CC[C@@]4(C)C3CC[C@]12C", "note": "(stereo partly specified)", "activity change, negative = inhibition": "1.89% (inactive)"}, {"smiles": "Cc1ccc(-c2nn(CC(C)(C)C)c3ncnc(N)c23)cc1", "activity change, negative = inhibition": "-2.29% (inactive)"}, {"smiles": "C#CCOCCOCCOCCNc1nc(N2CCN(C(=O)C(Cc3ccc(O)cc3)n3cc(C(N)CC(C)C)nn3)CC2)nc(N2CCN(C(=O)C(Cc3ccc(O)cc3)n3cc(C(N)C(C)CC)nn3)CC2)n1", "note": "(stereo unspecified)", "Potency": "31.6 µM (active)"}, {"smiles": "C[C@@H]1O[C@@H](OC[C@H]2O[C@@H](Oc3cc(O)c4c(c3)O[C@H](c3ccc(O)c(O)c3)CC4=O)[C@H](O)[C@@H](O)[C@@H]2O)[C@H](O)[C@H](O)[C@H]1O", "activity change, negative = inhibition": "-10.7% (inactive)"}, {"smiles": "O=c1c(O)c(Br)ccc2c(Br)c(O)c(O)c(O)c12", "Potency": "1.12 µM (active)"}, {"smiles": "CC(C)CN1CCc2nc(-c3ccccc3)c3c(c2C1)COC(C)C3", "note": "(stereo unspecified)", "activity change, negative = inhibition": "8.68% [at 12.4 µM] (inactive)"}, {"smiles": "CC(C)=CCC[C@]1(C)[C@@H](CC=C(C)C)C[C@@]2(CC=C(C)C)C(=O)[C@]1(C(=O)C(C)C)C(=O)C(CC=C(C)C)=C2O", "activity change, negative = inhibition": "-2.28% (inactive)"}, {"smiles": "CC(=O)CC(C)C", "activity change, negative = inhibition": "-0.561% (inactive)"}, {"smiles": "C#CCC(C(=O)OC)(C(=O)OC)C(C[N+](=O)[O-])c1ccccc1", "note": "(stereo unspecified)", "activity change, negative = inhibition": "1.76% [at 12.4 µM] (inactive)"}, {"smiles": "COCCNc1ncnc2ccc(-c3cccnc3)cc12", "activity change, negative = inhibition": "-1.42% (inactive)"}, {"smiles": "Cc1ccc(Br)cc1", "activity change, negative = inhibition": "-0.853% (inactive)"}, {"smiles": "CC1(C)C=CC(=O)[C@]2(C)C1CC(=O)[C@]1(C)C2CC[C@@]2(C)C(c3ccoc3)OC(=O)C3OC321", "note": "(stereo partly specified)", "activity change, negative = inhibition": "0.648% (inactive)"}, {"smiles": "C=CCOC(=O)NC(c1ccc(F)c(F)c1)C(C(=O)COC)C(=O)OC", "note": "(stereo unspecified)", "Potency": "inactive"}, {"smiles": "CC1=C2[C@@H](O)[C@H]([C@@H](C)C(=O)NCCC(C)C)CC[C@@]2(C)C=CC1=O", "activity change, negative = inhibition": "-2.86% (inactive)"}, {"smiles": "Cc1ccc(CCC(=O)Nc2ncc(Cc3cc(Cl)ccc3Cl)s2)o1", "activity change, negative = inhibition": "-4.89% (inactive)"}, {"smiles": "C=CCCN(C(Cc1ccccc1)C(=O)OC)S(=O)(=O)c1cc(Br)ccc1Br", "note": "(stereo unspecified)", "activity change, negative = inhibition": "-1.9% (inactive)"}, {"smiles": "CC1CCCN(C(=O)c2cc(-c3ccco3)nc3ccccc23)C1", "note": "(stereo unspecified)", "activity change, negative = inhibition": "17.7% (inactive)"}, {"smiles": "COC(=O)C1=C(C)N(Cc2ccccc2)C2=C3C(=O)N(c4ccccc4)C(=O)C3[C@@](O)(C(=O)OC)C(=O)N2C1c1ccccc1", "note": "(stereo partly specified)", "activity change, negative = inhibition": "-8.1% [at 12.4 µM] (inactive) and -10.6% [at 12.4 µM] (inactive)"}, {"smiles": "CCOc1cc(/C=N/NC(=O)CN2CCCCC2)ccc1O", "activity change, negative = inhibition": "32% (inactive)"}, {"smiles": "O=C(c1cc(-c2ccco2)nc2ccccc12)N(Cc1nnc(-c2ccc(Cl)cc2)o1)C1CC1", "activity change, negative = inhibition": "-25.3% (inactive)"}, {"smiles": "COc1c(O)c2c(=O)cc(OC)c3c4c(OC)cc(=O)c5c(O)c(OC)c6c(c(c1C[C@@](C)(O)[C@H]6C(C)=O)c23)c54", "activity change, negative = inhibition": "-10.2% (inactive)"}, {"smiles": "COC(=O)[C@@]1(Cc2ccc(F)cc2)[C@@H]2[C@@H](CC(=O)[C@H]2CC(=O)C(=O)N2CCCC2)CN1C(=O)c1ccccc1", "activity change, negative = inhibition": "-5.41% (inactive)"}, {"smiles": "CN1CCCC1CCO[C@@](C)(c1ccccc1)c1ccc(Cl)cc1", "note": "(stereo partly specified)", "activity change, negative = inhibition": "0.95% (inactive)"}]}]}
